We go through 20 molecules from PubChem BioAssay (NCI).

The structures appear in SMILES notation. This is part of a sample that, as a whole, favours compounds with a hit. Of some 79,000 tested, about 15% had one in any assay. Values without a mark were called inactive. The source made the active and inactive calls. Cut-off read from the data, not from the text of the source: active = growth inhibition above about 70%; inactive = the rest.

Test [1] in a line: NCI Yeast Anticancer Drug Screen. Data for the rad50 strain (AID 155).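 Note: 0% = growth of vehicle-only cultures of the same strain.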 Conditions: S. cerevisiae rad50 strain growth inhibition; at 50.0 µM; active compounds read high. An outline of the steps: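 DNA repair mutant yeast, compound exposure, growth read-out; inhibition is taken relative to vehicle.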
A short description of test [2]: NCI Yeast Anticancer Drug Screen. Data for the mec2-1 strain (AID 157). Conditions: S. cerevisiae mec2-1 strain, at 50.0 µM, active compounds read high. An outline of the steps:
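Using mec2-1 yeast: add compound, measure growth, express inhibition versus vehicle-treated cultures.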

Test [3] in a line: NCI Yeast Anticancer Drug Screen. Data for the sgs1 mgt1 strain (AID 161).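 Note: 0% = growth of cultures given vehicle only.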 Conditions: S. cerevisiae sgs1 mgt1 strain, at 50.0 µM, active compounds read high. An outline of the steps: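 Compounds are added to genetically altered yeast, and growth is compared with cultures given vehicle alone to give percent inhibition.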
A short description of test [4]: NCI Yeast Anticancer Drug Screen. Data for the cln2 rad14 strain (AID 165).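 Note: 0% = growth equal to vehicle treated cultures.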 Conditions: S. cerevisiae cln2 rad14 strain, at 50.0 µM, active compounds read high. An outline of the steps:
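Yeast strain cln2 rad14, bearing defects in cell cycle control and DNA repair, serves as the test system; values reflect growth inhibition compared with vehicle.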

A short description of test [5]: NCI Yeast Anticancer Drug Screen. Data for the bub3 strain (AID 167). Conditions: S. cerevisiae bub3 mutant strain, at 50.0 µM, active compounds read high. In a few lines:
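In this screen, a yeast mutant lacking normal mitotic checkpoint function is challenged with compound. Relative growth versus vehicle gives the inhibition value.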

The nature of test [6]: NCI Yeast Anticancer Drug Screen. Data for the mlh1 rad18 strain (AID 175). Conditions: S. cerevisiae mlh1 rad18 strain growth inhibition; at 50.0 µM; active compounds read high. In a few lines: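 Steps: expose repair-defective yeast to compound; measure growth; express inhibition against vehicle-treated controls.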

As to `Fc1ccc(-c2cc(-c3ccc(F)cc3)cc(-c3ccc(F)cc3)c2)cc1`, the growth inhibition in test [1] is -0.4%; in test [2], 11.5%; in test [3], 13.2%; in test [4], 14.2%; in test [5], -8.15%; in test [6], 10.4%.
On to `Cc1c2c(c(C)c3c1C(=O)c1cc4c(cc1C3=O)OCO4)OC(C)O2`, for which the growth inhibition in test [1] is -10.5%; in test [2] it was -15.5%; in test [3], -18.6%; in test [4] it was -28.4%; in test [5] it was -47.7%; in test [6], -18.6%.
Regarding `O=C(NCc1cccnc1)C1COc2cc(-c3cc(=O)c4ccccc4o3)ccc2O1` (stereo not given), the growth inhibition was -9.55% in test [1]; -18.9% in test [2]; -23.9% in test [3]; -5.25% in test [4]; -6.95% in test [5]; -49% in test [6].
In the case of `Cc1[nH]c(=O)[nH]c(=O)c1CCS`, the growth inhibition in test [1] is -12.2%; in test [2], 1.2%; in test [3] it was 5.3%; in test [4], 37.5%; in test [5], -20%; in test [6], -13.2%.
In the case of `O=NNc1ccc(Sc2ccccc2)cn1`, the growth inhibition is 6.8% in test [1]; -9.2% in test [2]; -3.75% in test [3]; -8.55% in test [4]; -31.6% in test [5]; 10.6% in test [6].
Regarding `CCCCCCCC/C=C\CCCCCCCC(=O)NCCN(CC)CC`, the growth inhibition in test [1] was 98.7% (active); in test [2] it was 99.3% (active); in test [3], 99.3% (active); in test [4] it was 96.8% (active); in test [5] it was 98.7% (active); in test [6] it was 98.8% (active).
On to `COc1ccc(-c2cc(-c3ccccc3)nc(/N=C\c3ccccc3)n2)c(O)c1`, for which the growth inhibition was -10.7% in test [1]; -20.4% in test [2]; -15.5% in test [3]; -17.9% in test [4]; -34.7% in test [5]; -51.2% in test [6].
Regarding `Cc1nn2c(C(=O)O)nnc2s1`, the growth inhibition in test [1] is -0.3%; in test [2], 5.25%; in test [3] it was 7.7%; in test [4], -21.8%; in test [5], -16.6%; in test [6], -13.8%.
Turning to `CC(C)OC(=O)NN(C)c1ccccc1`, the growth inhibition was 15.4% in test [1]; 11.1% in test [2]; 14% in test [3]; -54.3% in test [4]; 3.9% in test [5]; 13.8% in test [6].
For `CC(CS(C)(=O)=O)S(=O)(=O)O` (stereo not given), the growth inhibition in test [1] is -6.25%; in test [2], -20.4%; in test [3], -1.35%; in test [4], -0.3%; in test [5], -14.7%; in test [6], -5.85%.
Regarding `CCCCCCCCCCCCCCCCOP(=O)(O)OP(=O)(O)OCC1OC(n2ccc(N)nc2=O)CC1O` (stereo not given), the growth inhibition in test [1] was -10.2%; in test [2], -3.9%; in test [3], 8.7%; in test [4], -17.8%; in test [5], 20.6%; in test [6], 12.7%.
In the case of `CC(=N\N=C\c1ccccn1)/C(C)=N/N=C(C)/C(C)=N/N=C/c1ccccn1`, the growth inhibition is 29.1% in test [1]; 17.9% in test [2]; 7.9% in test [3]; 11.4% in test [4]; 1.95% in test [5]; -23.1% in test [6].
As for `C[N+](=C\c1ccccc1O)/N=C\c1ccccc1O`, the growth inhibition in test [1] is 7.15%; in test [2], 2.05%; in test [3] it was 6.75%; in test [4], -35.6%; in test [5] it was 8.2%; in test [6] it was -1.5%.
As for `CCCCn1cnc2c(SSc3ncnc4c3ncn4CCCC)ncnc21`, the growth inhibition in test [1] was -11.6%; in test [2], -11.3%; in test [3], 5.1%; in test [4], 12%; in test [5], 22.4%; in test [6], 75.7% (active).
`COC(=O)C1c2ccccc2CC(=O)N1NC(C)=O` (stereo not given): the growth inhibition was 15.6% in test [1]; 1.65% in test [2]; -19.4% in test [3]; 9.65% in test [4]; 5.3% in test [5]; 10.4% in test [6].
For the molecule `O=C(O)CO.[NH2-].[NH2-].[Pt+2]`, the growth inhibition in test [1] is -10.1%; in test [2] it was -17.8%; in test [3] it was -4.85%; in test [4], -14.9%; in test [5] it was -20.2%; in test [6], -18.2%.
`CN(C)CCNC(=O)c1cccc2c1Oc1cccc([N+](=O)[O-])c1O2`: the growth inhibition in test [1] was -12.7%; in test [2] it was -14.1%; in test [3], -9.85%; in test [4], 14.4%; in test [5], -12.1%; in test [6], -34.3%.
With `O=C(O)Cc1cc(=O)oc2cc(O)c(Cl)cc12`, the growth inhibition in test [1] was 1.75%; in test [2] it was -20%; in test [3], -7.15%; in test [4], 15.8%; in test [5], 3.25%; in test [6] it was -5.55%.
Consider `CCN(CCO)CC(O)Cn1cnc2c(N)ncnc21` (stereo not given) (tested in a mixture with another compound), for which the growth inhibition in test [1] is -10.6%; in test [2], 26.2%; in test [3], -11.8%; in test [4], 31.4%; in test [5], -1.95%; in test [6], 17.4%.
With `NC(Cc1cnc[nH]1)C(=O)NCC(=O)O` (stereo not given), the growth inhibition in test [1] was -11.4%; in test [2] it was -6.2%; in test [3], -11.8%; in test [4], -10.2%; in test [5] it was 4.3%; in test [6] it was -8.95%.
